The list is not random: actives were taken first. Their share in the collection is about 0.61%.
BioA inh: BioA (M. tuberculosis) enzyme inhibition | 360,000 tested, 0.096% active | inhibition, % at 9.99 µM | purified M. tuberculosis BioA enzyme, plate reader; in the data active = inhibition above about 40%; inconclusive = no clear call, values can overlap the other calls
FadD28 binding: M. tuberculosis FadD28 bisubstrate binding inhibition. FadD28 bisubstrate probe binding, fluorescence polarization. inhibition, % at 12.5 µM. 360,000 tested, 0.22% active. AID 588549; in the data active = inhibition above about 8.5%, passing the limit was not always enough; inconclusive = no clear call, values can overlap the other calls
Yp Topo-I inh: inhibitors of Yersinia pestis topoisomerase I; Y. pestis Topo-I cleavage product accumulation, plate reader; activity, % at 10 µM; 360,000 tested, 0.064% active; AID 504884; in the data active = activity above about 50%, passing the limit was not always enough; inconclusive = no clear call, values can overlap the other calls
Vc quorum ag: induces V. cholerae light production without autoinducers; V. cholerae BH1578 lux reporter, luminescence, 6 h; activation, % at 18.7 µM; 350,000 tested, 0.16% active; in the data active = activation mostly above about 9.7%, no sharp cut-off; inconclusive = no clear call, values can overlap the other calls; inactive = mostly below about 3.7%
TcdB inh: blocks C. difficile toxin B glycohydrolase activity; inhibition, % at 9.99 µM; P18177; TcdB glycohydrolase enzymatic assay, plate reader; 350,000 tested, 0.24% active; in the data active = inhibition above about 10%
Target sequence (P18177 whole entry, looked up): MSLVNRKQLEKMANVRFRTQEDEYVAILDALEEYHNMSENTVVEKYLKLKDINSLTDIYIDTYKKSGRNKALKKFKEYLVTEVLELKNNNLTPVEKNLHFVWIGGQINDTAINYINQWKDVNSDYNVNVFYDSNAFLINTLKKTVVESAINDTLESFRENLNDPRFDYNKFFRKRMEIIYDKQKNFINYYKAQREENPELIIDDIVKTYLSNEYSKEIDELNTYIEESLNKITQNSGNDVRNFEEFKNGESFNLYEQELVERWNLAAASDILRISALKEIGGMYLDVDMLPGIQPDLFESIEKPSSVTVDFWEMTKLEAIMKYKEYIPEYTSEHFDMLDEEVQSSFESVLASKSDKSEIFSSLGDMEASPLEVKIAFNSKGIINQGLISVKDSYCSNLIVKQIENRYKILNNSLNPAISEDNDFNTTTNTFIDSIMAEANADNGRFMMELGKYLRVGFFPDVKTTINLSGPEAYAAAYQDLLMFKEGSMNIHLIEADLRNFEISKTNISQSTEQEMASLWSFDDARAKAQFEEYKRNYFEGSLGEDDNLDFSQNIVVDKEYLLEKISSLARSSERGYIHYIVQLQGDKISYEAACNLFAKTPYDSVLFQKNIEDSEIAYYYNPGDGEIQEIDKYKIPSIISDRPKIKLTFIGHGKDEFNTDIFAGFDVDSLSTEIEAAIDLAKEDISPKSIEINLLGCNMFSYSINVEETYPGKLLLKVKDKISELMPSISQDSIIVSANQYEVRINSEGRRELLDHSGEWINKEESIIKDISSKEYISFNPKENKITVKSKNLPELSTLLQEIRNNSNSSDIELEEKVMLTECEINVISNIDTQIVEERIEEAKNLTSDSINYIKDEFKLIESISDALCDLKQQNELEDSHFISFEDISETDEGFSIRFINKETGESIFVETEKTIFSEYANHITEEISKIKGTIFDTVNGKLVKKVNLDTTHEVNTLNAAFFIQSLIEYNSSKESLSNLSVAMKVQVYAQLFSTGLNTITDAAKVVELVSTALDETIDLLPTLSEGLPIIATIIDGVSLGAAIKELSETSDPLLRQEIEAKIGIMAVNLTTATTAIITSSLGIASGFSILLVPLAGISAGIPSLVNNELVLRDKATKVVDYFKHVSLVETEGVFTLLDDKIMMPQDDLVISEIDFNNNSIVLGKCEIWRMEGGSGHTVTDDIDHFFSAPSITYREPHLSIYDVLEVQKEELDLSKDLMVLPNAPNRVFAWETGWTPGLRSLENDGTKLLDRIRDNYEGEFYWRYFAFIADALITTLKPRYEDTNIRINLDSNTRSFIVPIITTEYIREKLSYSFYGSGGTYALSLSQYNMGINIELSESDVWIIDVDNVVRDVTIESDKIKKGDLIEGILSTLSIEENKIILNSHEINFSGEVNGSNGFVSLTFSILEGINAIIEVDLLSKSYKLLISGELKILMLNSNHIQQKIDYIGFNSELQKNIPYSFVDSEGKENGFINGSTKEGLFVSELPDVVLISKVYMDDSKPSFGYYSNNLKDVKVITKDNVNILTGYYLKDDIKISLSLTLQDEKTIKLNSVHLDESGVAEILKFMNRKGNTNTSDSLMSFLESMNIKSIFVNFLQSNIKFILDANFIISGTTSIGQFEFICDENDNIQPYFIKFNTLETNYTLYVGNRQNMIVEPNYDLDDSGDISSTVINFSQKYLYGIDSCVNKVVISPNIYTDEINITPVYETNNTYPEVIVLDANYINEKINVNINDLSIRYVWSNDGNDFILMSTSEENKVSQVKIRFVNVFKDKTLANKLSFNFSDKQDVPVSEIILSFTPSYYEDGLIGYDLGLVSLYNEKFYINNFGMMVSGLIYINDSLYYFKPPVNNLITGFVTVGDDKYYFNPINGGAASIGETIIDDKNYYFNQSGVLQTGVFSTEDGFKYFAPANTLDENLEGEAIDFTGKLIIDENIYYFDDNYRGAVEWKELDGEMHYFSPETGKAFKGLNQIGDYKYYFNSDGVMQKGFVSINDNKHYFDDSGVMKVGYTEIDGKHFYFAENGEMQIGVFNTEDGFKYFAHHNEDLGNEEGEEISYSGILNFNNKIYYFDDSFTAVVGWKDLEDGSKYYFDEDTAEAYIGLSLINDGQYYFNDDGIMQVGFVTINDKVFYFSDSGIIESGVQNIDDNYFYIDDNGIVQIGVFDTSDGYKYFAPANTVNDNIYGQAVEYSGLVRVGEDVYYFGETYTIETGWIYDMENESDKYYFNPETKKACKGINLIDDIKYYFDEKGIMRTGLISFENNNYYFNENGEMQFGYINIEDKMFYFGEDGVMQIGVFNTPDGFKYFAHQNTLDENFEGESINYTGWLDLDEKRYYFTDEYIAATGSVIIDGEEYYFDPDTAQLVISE
Starred values were filed as active, the others as inactive; i = inactive; ? = inconclusive; . = no result given.

SMILES | BioA inh | FadD28 binding | Yp Topo-I inh | Vc quorum ag | TcdB inh
NC(=O)CC(NC(=O)c1ccccc1)c1ccc(NCCc2ccc(F)cc2)c([N+](=O)[O-])c1 (stereo not given) | 1 | -1 | 1 | 1 | 10*
O=C(N[C@H]1CC[C@H](CCNS(=O)(=O)Cc2ccccc2)O[C@@H]1CO)c1ccccc1F | 0 | . | . | . | -3
CCC(C)/C=C/C1=CC2=C(Cl)C(=O)C3(C)OC(=O)C(C(=O)C(C)C(C)O)C3C2=CO1 (stereo not given) | 1 | 1 | 5 | 0 | -3
Nc1cc(=O)[nH]c(SCC(=O)N2N=C(c3ccc4ccccc4c3)CC2c2ccccc2)n1 (stereo not given) | -1 | -1 | 53* | -1 | -6
CC(C)NC(=O)COc1ccc(S(=O)(=O)N2CCCC2)cc1 | -1 | -2 | -14 | i | 0
CCOc1ccc(C(C(=O)NC2CCCCC2)N(C(=O)c2ccccn2)c2cccnc2)cc1 (stereo not given) | . | -1 | 0 | 0 | 1
O=C1NC(=S)SC1=Cc1ccccc1Cl | . | -9 | 2 | . | 3
CN1C[C@@H]2[C@H](c3ccccc31)[C@H](CO)N2C(=O)C1CCCCC1 | -2 | . | . | . | 0
O=C(C[C@H]1CC[C@H](NC(=O)c2ccncc2)[C@H](CO)O1)NCCc1ccncc1 | -2 | . | . | . | -1
N#C[C@H]1[C@@H](c2ccccc2C2=CCCC2)[C@H](CO)N1C(=O)C1CCCC1 | . | . | . | . | 0
Cc1ccc(CSc2nc3c(c(N(C)C)n2)CCCC3)cc1 | -1 | -4 | 59* | i | .
COc1ccc(CCNC(=O)CCCn2nc(C)n3ccnc3c2=O)cc1OC | 0 | 0 | -2 | 0 | 14*
Cc1cccc(C(=O)NNC(=O)c2ccc(NS(=O)(=O)c3cccs3)cc2)c1C | 0 | 13* | 0 | i | 1
CCNc1ccc2noc3c2c1C(=O)c1ccccc1-3 | . | 52* | -3 | -1 | .
Cc1c(OCC(=O)C(C)(C)C)ccc2c(-c3ccccc3)cc(=O)oc12 | 6 | -1 | 51* | -1 | -11
CCC(=O)Nc1ccc2c(c1)OC[C@@H](C)N(C(=O)NC(C)C)C[C@H](C)[C@H](OC)CN(C)C2=O | -2 | . | . | . | 15*
COc1ccc(C)cc1N(CC(=O)Nc1ccc(S(=O)(=O)N2CCOCC2)cc1)S(C)(=O)=O | -1 | 0 | 17 | 0 | 0
Cc1cccc(NC(=O)COC(=O)c2cccc(S(=O)(=O)N3CCCCCC3)c2)c1 | -1 | 10* | 29 | -1 | 1
O=C(COc1ccccc1)NC1CCN(Cc2ccccc2)CC1 | . | 1 | 3 | i | .
Fc1cccc(CCN2C(=S)NC[C@@H]2CC2CCCCC2)c1 | -2 | -1 | 52* | i | -6
C=CCN1C(=O)c2ccc(C(=O)N(C)CC(=O)Nc3ccccc3Cl)cc2C1=O | . | 0 | -1 | -1 | -1
Cc1ccc(S(=O)(=O)NC[C@@H]2CC[C@@H]3[C@@H](CN3Cc3ccccc3C(=O)O)O2)cc1 | . | . | . | . | 0
O=C(O)CCCNc1cc(N2CCN(C(=O)c3ccco3)CC2)c2noc3c2c1C(=O)c1ccccc1-3 | -15 | 18* | 25 | 0 | 0
COc1cc(/C=C/c2ccc3cccc(O)c3n2)cc(OC)c1OC | 0 | 13* | 17 | -1 | 1
Cn1cc(S(=O)(=O)CC(=O)N2CCCc3ccccc32)c2ccccc21 | 0 | -4 | 1 | -1 | 11*
SMILES | BioA inh | FadD28 binding | Yp Topo-I inh | Vc quorum ag | TcdB inh
COc1cc(/C=C2\SC(=S)N(NC(=O)c3ccccc3O)C2=O)ccc1O | 8 | 11* | 0 | i | -4
COc1cc2nc3n(c(=O)c2cc1OC)-c1cc2ccccc2cc1C(=O)NC3Cc1ccccc1 (stereo not given) | 0 | -5 | 65* | -1 | -2
Cn1c(=O)c2c(ncn2CC(COCc2ccc(Cl)cc2)OCc2ccc(Cl)cc2)n(C)c1=O (stereo not given) | 3 | -5 | 7 | i | .
COc1ccc(NC(=O)CN2CCN(c3nc(-c4ccc(F)cc4)cs3)CC2)c(OC)c1 | . | -2 | 54* | 0 | 1
CO[C@@H]1CN(C)C(=O)c2ccc(NC(=O)Nc3cccc(F)c3)cc2OC[C@H](C)NC[C@H]1C | 12 | . | . | . | 0
COc1cc2oc3ccc(C#Cc4ccccn4)cc3c(=O)c2cc1OC | -1 | -1 | 4 | 2 | 11*
O=C(/C=C/c1ccccc1)Nc1cccnc1Cl | 5 | 0 | -1 | i | 16*
Cc1ccc(C(=O)NC(=S)NNC(=O)CC#N)cc1 | . | -1 | -2 | 6 | 12*
O=C1NC(Cc2ccccc2)c2nc3cc(F)c(F)cc3c(=O)n2-c2cc3ccccc3cc21 (stereo not given) | -1 | -1 | -6 | 0 | 1
O=C(Nc1ccccc1)N1CC(=O)N2[C@@H](CO)[C@H](c3ccc(C#Cc4cccnc4)cc3)[C@@H]2C1 | . | . | . | . | 0
CCCCn1c(CN2CCN(C(=O)c3ccco3)CC2)nc2c1c(=O)n(C)c(=O)n2C | 1 | -2 | -2 | i | 10*
CCOCCCNC(=O)C(NC(=O)c1ccc(NC(C)=O)cc1)c1ccc(C)cc1 (stereo not given) | . | -5 | -7 | 0 | 0
O=C(O)c1ccc2c(c1)N(Cc1cccc(F)c1)C(=O)CS2 | 0 | 0 | 3 | 0 | 21*
O=C(C[C@@H]1C[C@@H]2c3cc(NC(=O)c4ccc5c(c4)OCO5)ccc3O[C@@H]2[C@@H](CO)O1)NCc1cccc(F)c1 | 0 | . | . | . | 17*
CCc1cccc2c(C(=O)COC(=O)c3cnc(C)cn3)c[nH]c12 | 3 | 13* | 2 | 2 | 1
CN(C)C(=O)C[C@@H]1C[C@@H]2c3cc(NC(=O)CC4CC4)ccc3O[C@@H]2[C@H](CO)O1 | 0 | . | . | . | 0
N#CCc1ccc(C(=O)c2ccccc2F)s1 | 0 | -2 | -5 | 25* | .
c1ccc2[nH]c(-c3ccc4c(c3)OCO4)nc2c1 | 2 | -2 | 6 | 0 | 11*
Cc1ccc(C)n1C(CC(=O)O)c1ccc(C#N)cc1 (stereo not given) | . | 11* | 6 | i | 0
O=C(C[C@@H]1C=C[C@H](NC(=O)C2CC2)[C@H](CO)O1)NCc1ccccc1Cl | 0 | . | . | . | -2
Cc1ccc(NS(=O)(=O)c2cccc(C(=O)N3CCCC(C)C3)c2)cc1 (stereo not given) | 0 | -2 | 5 | i | 0
COCCOC(=O)N1C(=O)[C@@]2(c3cc(C#Cc4ccc(OC)cc4)ccc31)[C@H](C(=O)N1CCc3cc(OC)c(OC)cc3C1)[C@H]1C(=O)O[C@H](c3ccccc3)[C@H](c3ccccc3)N1[C@@H]2c1ccc(OCCO)cc1 | . | . | . | . | -7
N#C[C@H]1[C@@H](c2ccccc2C2=CCCCC2)[C@@H](CO)N1C(=O)C1CCOCC1 | . | . | . | . | -3
CCc1cc(-c2n[nH]c(C)c2-c2nc(C)cs2)c(O)cc1OC | . | -1 | 24 | -1 | 12*
COc1cccc(NC(=O)N2C[C@@H](O)COC[C@@H]3O[C@H](CC(=O)NCc4ccccc4F)CC[C@H]32)c1 | 0 | . | . | . | -1
CC(C)(C)c1ccc(C(=O)NNC(=S)NC(=O)c2cccnc2)cc1 | 1 | 2 | -4 | 22 | -1
O=C1CN(C(=O)CSc2nc3cc(Cl)ccc3c(=O)n2Cc2ccccc2)c2ccccc2N1 | . | -3 | 71* | 0 | 1
COc1ccc(Cl)cc1NC(=O)CN(C)C(=O)c1cc2c(s1)CCCC2 | 2 | 1 | 2 | 1 | 12*

Screening data deposited in PubChem BioAssay by Broad Institute.
